Assay results as given in PubChem BioAssay.
Activity calls are given as the source filed them.

The compounds below were run against Homeobox protein Hox-A13 (Mus musculus) (UniProt Q62424) (assay: inhibitors of HoxA13-DNA binding, primary screen, biochemical, fluorescence polarization, labeled oligonucleotide (AID 1185)). Conditions: 15 min, higher = more signal, called active from +8 up or from −8 down.
Sequence of Homeobox protein Hox-A13 (Mus musculus) (Q62424 whole entry, looked up): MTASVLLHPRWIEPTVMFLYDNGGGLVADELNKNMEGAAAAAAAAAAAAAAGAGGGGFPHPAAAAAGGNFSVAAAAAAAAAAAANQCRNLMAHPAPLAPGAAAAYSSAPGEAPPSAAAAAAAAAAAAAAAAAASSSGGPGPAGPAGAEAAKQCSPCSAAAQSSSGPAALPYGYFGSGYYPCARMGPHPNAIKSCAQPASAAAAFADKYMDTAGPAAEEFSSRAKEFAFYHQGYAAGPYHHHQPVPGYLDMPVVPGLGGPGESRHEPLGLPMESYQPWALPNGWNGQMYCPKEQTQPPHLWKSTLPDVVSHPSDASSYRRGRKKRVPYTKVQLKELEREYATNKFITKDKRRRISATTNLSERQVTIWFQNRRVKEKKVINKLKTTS

z-score, inactive:
Cc1cc(C)c(-c2cc([C@H](C)ON=C3[C@H]4CCn5c(=O)n(-c6ccccc6)c(=O)n5[C@H]4[C@H](O)[C@@H]4O[C@H]34)on2)c(C)c1 -4.69, O=C1[C@H]2[C@H]3[C@H](O)[C@H](O)CC(=NOCc4ccccc4)[C@H]3CC[C@H]2C(=O)N1C[C@@H]1CCCO1 -1.68, C=CC[C@@H]1C=C[C@H](ON=C[C@@H](OC)[C@H](C)C=CCC(=O)OC)[C@@H](CO)O1 -0.413, COC(=O)C1=C(C)N(Cc2ccccc2)[C@]23O[C@](C(=O)OC)(C(=O)N2[C@@H]1c1ccccc1)[C@H]1CCOC(=O)[C@H]13 -4.7, O=C(NN=C1C[C@@H](O)[C@@H](O)[C@@H]2[C@@H]3C(=O)N(c4cccc(Oc5ccccc5)c4)C(=O)[C@@H]3CC[C@H]12)OCc1ccccc1 -3.8, CC(CCN1CCCCc2nc(C)c(C)cc21)=NOC(C)CN1CCCCc2nc(C)c(C)cc21 (centres undefined) -5.75, CC(C)CON=C1C[C@@H](O)[C@@H](O)[C@@H]2[C@@H]3C(=O)N(C[C@@H]4CCCO4)C(=O)[C@@H]3CC[C@H]12 -1.58, CC(CCN1CCc2nc(-c3ccccc3)c(-c3ccccc3)cc2C1)=NO[C@@H](C)c1cn([C@H](CO)Cc2ccccc2)nn1 -4.81, C=COC[C@H]1CN2[C@@H](CC[C@@H](C)[C@@H]2c2ccc(Br)cc2)C(=O)O1 -2.37
